High-throughput results as filed in PubChem.
GDH-TPI counter-1: GDH-TPI coupled enzyme inhibition counter-screen; GDH-TPI coupled enzyme counterscreen, NADH absorbance; actives 1.2% (n = 360,000); inhibition, % at 4.8 µM; in the data active = inhibition above about 30%;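 note: 0% = DMSO wells and 100% = wells lacking the enzyme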
UGM FP inh: Mtb UDP-galactopyranose mutase inhibition; actives 0.06% (n = 320,000); P9WIQ1; purified UGM, fluorescence polarization probe displacement; inhibition, % at 10 µM; in the data active = inhibition above about 10%, passing the limit was not always enough
Target sequence (P9WIQ1 whole entry, looked up): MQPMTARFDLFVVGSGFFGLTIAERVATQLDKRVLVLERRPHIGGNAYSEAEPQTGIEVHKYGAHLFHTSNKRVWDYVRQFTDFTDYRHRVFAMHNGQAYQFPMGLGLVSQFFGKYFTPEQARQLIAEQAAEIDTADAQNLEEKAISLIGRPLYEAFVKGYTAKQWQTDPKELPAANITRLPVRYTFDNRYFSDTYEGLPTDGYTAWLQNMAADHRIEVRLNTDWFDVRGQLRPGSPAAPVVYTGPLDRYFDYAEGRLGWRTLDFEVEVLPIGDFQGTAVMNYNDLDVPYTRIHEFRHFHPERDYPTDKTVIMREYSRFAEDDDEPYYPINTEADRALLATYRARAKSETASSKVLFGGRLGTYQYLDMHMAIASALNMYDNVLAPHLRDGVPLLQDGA
Rv3671c protease: Rv3671c (M. tuberculosis) protease inhibition; inhibition, % at 5.96 µM; P9WHR9; actives 0.048% (n = 320,000); in the data active = inhibition above about 38%;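 note: extracellular domain of Rv3671c used as enzyme; 0% = enzyme with DMSO and 100% = no enzyme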
Mtb FBA inh: inhibits M. tuberculosis FBA enzyme; actives 2.3% (n = 360,000); inhibition, % at 1 µM; P9WQA3; purified M. tuberculosis FBA, fluorescence read-out; AID 588726;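 note: 0% = vehicle and 100% = reference inhibitor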
Mtb FBA inh conf: confirmation of M. tuberculosis fructose-bisphosphate aldolase inhibitors. purified M. tuberculosis FBA, fluorescence read-out. inhibition, % at 1 µM. actives 78% (n = 5,600). AID 651616. shares compounds with Mtb FBA inh;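 note: 0% = vehicle wells and 100% = reference inhibitor wells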
GDH-TPI counter-2: GDH-TPI inhibition counter-screen for FBA inhibitors. shares compounds with Mtb FBA inh. GDH-TPI coupled enzyme counterscreen, fluorescence. actives 81% (n = 5,600). inhibition, % at 1 µM. AID 652141; in the data active = inhibition above about 10%
GDH-TPI DR: inhibits GDH-TPI coupling enzymes in dose response | actives 79% (n = 170) | GDH-TPI coupled enzyme assay, fluorescence, artifact counterscreen | IC50, µM | shares compounds with Mtb FBA inh; call rule not given here
The depositor's hits bear a star; . = not tested or not shown; + = active, no number. Only some compounds are listed: those with a hit (about 3.5% of all), similar ones and a draw of the others. Cut-off read from the data, not from the text of the source, unless noted: active = inhibition above about 27%; inactive = the rest.

SMILES	GDH-TPI counter-1	UGM FP inh	Rv3671c protease	Mtb FBA inh	Mtb FBA inh conf	GDH-TPI counter-2	others
O=C(O)COc1ccc2c3c(c(=O)oc2c1)CCCC3	6	2	-4	0	.	.
CN1CCN(NC(=O)c2cc(-c3ccc(Cl)s3)nc3ccccc23)CC1	13	0	5	73*	65*	42*
Cc1ccc(OCCNC(=O)Cc2ccc(S(=O)(=O)N3CCOCC3)s2)cc1	3	4	-1	1	.	.
COc1ccc2c(c1)c(=O)oc1c(C)c(OCc3cc(C(=O)O)oc3C)ccc12	3	1	-9	43*	-4	-7
CCOc1ccc(Oc2ccc(NS(=O)(=O)c3ccc(CCC(=O)O)cc3)cc2)cc1	5	.	.	0	.	.
Nc1cc(Cl)ccc1C(=O)OCC(=O)N1CCOCC1	9	-3	-9	44*	63*	53*
Cc1cc(NC(=O)c2ccco2)c(=O)n(Cc2cccc(C(F)(F)F)c2)c1	16	-1	-5	0	.	.
O=C(Nc1ccc2ccccc2c1)N1CCN(c2ncccc2C(F)(F)F)CC1	-3	0	-8	37*	-9	-5
COc1ccc(S(=O)(=O)Nc2cc(C(C)C)c(O)cc2C)cc1	-3	3	-5	-2	.	.
Cc1cc(N2CCN(Cc3nc(-c4ccc(Cl)cc4)oc3C)CC2)cc(C)n1	8	1	-2	4	.	.
Cc1ccc(Cl)cc1NC(=O)COC(=O)CSc1ccccc1	-1	2	2	0	.	.
COc1ccc(/C=C(\CC(=O)O)c2nc3ccccc3s2)cc1O	18	-1	8	2	.	.
CC(C)c1nnc(NC(=O)C2CCN(C(=O)Nc3ccccc3)CC2)s1	-8	1	-2	-1	.	.
Cc1cccn2c(=O)c3cc(C#N)c(=NC(=O)c4cccs4)n(CC(C)C)c3nc12	1	0	0	35*	+	190*
Cc1ccc2nc(C3CCCCC3)c(Cc3ccccc3)n2c1	.	.	.	28*	3	-3
CC1CCN(C(=O)CCNC(=O)c2ccccc2Cl)CC1	1	-1	-4	2	.	.
COC(=O)c1nc(C(=O)OC)c(C(=O)OC)nc1C(=O)OC	10	0	8	6	.	.
Cc1ccc2c(c1)c1c(c(=O)n(-c3ccccc3)c(=O)n1CC(=O)NCC1CCCO1)n2C (stereo unspecified)	-3	-2	-4	56*	76*	52*
CCc1cc(=O)oc2cc(C)cc(OC(C)C(=O)NCc3cccnc3)c12 (stereo unspecified)	-4	-3	7	105*	+	154*
CC1=C(C(=O)OC2CCCC(C)C2)C(c2ccccc2)NC(=O)N1 (stereo unspecified)	13	0	-9	-1	.	.
CC(C)(CNC(=O)c1cc(-c2ccc(Cl)s2)nc2ccccc12)N1CCOCC1	19	-2	6	62*	12	9	GDH-TPI DR=2.9*
Cc1ccc(-c2cc(C(=O)Nc3cccnc3)c3ccccc3n2)s1	8	-2	-15	42*	59*	43*
CC(=O)N1CCC2(CC1)CC(=O)c1cc(OCC(=O)NCc3ccco3)ccc1O2	13	0	-4	35*	121*	80*
CCCN1CCN(C(=O)c2c(Cl)cnn2C)CC1	6	1	0	1	.	.
O=c1c(Cl)c(NCc2ccccc2)cnn1C12CC3CC(CC(C3)C1)C2	7	0	-13	2	.	.
SMILES	GDH-TPI counter-1	UGM FP inh	Rv3671c protease	Mtb FBA inh	Mtb FBA inh conf	GDH-TPI counter-2	others
COc1ccc(/C=C2\CCOC2=O)cc1	16	1	-4	2	.	.
CC(C)(C)OC(=O)NCCCCCNC(=O)c1ncn2c1c(=O)[nH]c1ccccc12	-3	.	.	87*	42*	34*
CNc1nc(-c2ccccc2)c2sccc2n1	17	.	.	78*	8	-4
C=CCN1C(=O)/C(=C2/Sc3ccc(OC)cc3N2C)SC1=Nc1cccc(O)c1	6	5	5	2	.	.
CN(CCCNC(=O)CCc1cn(C)c2ccccc12)C1CCCCC1	0	0	-9	2	.	.
COc1ccc(S(=O)(=O)N2CCCCCC2)cc1NC(C)C(=O)Nc1ccc(NC(C)=O)cc1 (stereo unspecified)	8	.	.	0	.	.
CCC1CN(C(=O)NCc2cccc(OC)c2)c2cc(Cl)ccc2O1 (stereo unspecified)	3	-5	.	-2	.	.
